Records with an inconclusive call do not appear. Unmarked numbers belong to inactive results. Activity calls are given as the source filed them. Calls follow the shape of the dose curve; as a rule, active = well fitted inhibition curve with a large enough effect; inconclusive = small, poorly fitted or top-dose-only effect; inactive = flat fitted curve, though single readings scatter. Where a SMILES comes first, the peptide text is derived from it.
% is scaled to controls: 0 for no effect and ±100 for the full control effect; potency is read from the fitted curve at half-maximal effect.

In the first experiment the test system is HaCat. Nature of the experiment: Cytotoxic Profiling of Annotated Libraries Using Quantitative High-Throughput Screening (AID 1296008). Also: nearly all actives have a fitted effect of over 60% in size. The conditions noted are these: Five cell lines viability, CellTiter-Glo ATP luminescence, 48-72 h; max response: hits give low values. In outline: (§1)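 Cytotoxicity was measured as CellTiter-Glo ATP luminescence, read after 10 min at room temperature. Compound treatment of the cells lasted 48 or 72 hr at 37 degrees Celsius in a qHTS format.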
For the molecule `CC1(C)O[C@@H]2C[C@H]3[C@@H]4C[C@H](F)C5=CC(=O)C=C[C@]5(C)[C@@]4(F)[C@@H](O)C[C@]3(C)[C@]2(C(=O)CO)O1`, the max response was 1.62%.

As to `CCOC(=O)CN1CCCC1=O`, the max response was -7.15%. Consider `CCN(CC)CC(=O)Nc1c(C)cccc1C(=O)OC`, for which the molecule was classed as inactive. In the case of `C=C(C)C(=O)OCC(O)CO` (centres undefined), the molecule was called inactive.

`CC(C)(C)C1CCC(CC2=C(O)c3ccccc3C(=O)C2=O)CC1` (centres undefined): the max response is -2.75%.

For a further experiment, the system named is NIH3T3. The description is as above. The conditions noted are these: Five cell lines viability, CellTiter-Glo ATP luminescence, 48-72 h; max response: hits give low values. An outline of the steps: as §1
In general terms: ATP-based viability assays read luminescence as a measure of living cells.
With `O=C(CS(=O)Cc1ccco1)NC/C=C\COc1cc(CN2CCCCC2)ccn1` (centres undefined), the max response is -2.51%. Regarding `COc1ccc(CCC(C)=O)cc1`, the outcome was inactive. `C[C@@H]1CCC[C@H](C)N1CCCC(O)(c1ccccc1)c1ccccn1` (some centres undefined): the max response is -1.21%. As for `CCCCN(CCCC)C(C(N)=O)c1ccc(OC)cc1` (centres undefined), the molecule was classed as inactive. `C=CCNc1nc(NCC=C)nc(N2CCN(C(c3ccc(F)cc3)c3ccc(F)cc3)CC2)n1`: the max response is -15.1%. On to `CCCC(CCC)(C(=O)OCC)C(=O)OCC`, for which the max response was 4.44%.

As for `CC(NC(CCc1ccccc1)C(=O)O)C(=O)N1C(=O)N(C)CC1C(=O)O` (centres undefined), the max response is -5.8%. For the molecule `CC(C)N(CCC(=O)c1ccc2ccccc2c1)Cc1ccccc1`, the Potency is 10.3 µM (active).

As to `CO[C@]1(NC(=O)CSC(F)F)C(=O)N2C(C(=O)O)=C(CSc3nnnn3CCO)CO[C@H]21`, the max response was 1.66%. Turning to `CN1Cc2cc(C(=O)N3CCC(C4CCNCC4)CC3)ccc2NC(CC(=O)O)C1=O` (centres undefined), the max response is -2.76%. On to `Clc1ccc2c(c1)Nc1ccccc1S2`, for which the result was inactive.

For `CN(C)CCCOC1(Cc2ccccc2)CCCCCC1`, the max response was 0.545%. Consider `CCCCCC1Nc2cc(C(F)(F)F)c(S(N)(=O)=O)cc2S(=O)(=O)N1` (centres undefined), for which the call was inactive. `O=C(O)Cn1cnnn1`: the max response was -2.11%. Consider `CCn1ccc(NS(=O)(=O)c2ccc(N)cc2)nc1=O`, for which the molecule was called inactive. As to `CO/N=C(\C(=O)O)c1csc(NC(=O)CCl)n1`, the outcome was inactive.

In the case of `CNC[C@H](O)[C@@H](O)[C@H](O)[C@H](O)CO`, the max response was 1.64%.

Take `O=C(CCCl)NCCc1ccccc1`: the max response is -1.58%. On to `CC(Oc1c(Cl)cccc1Cl)C1=NCCN1` (centres undefined), for which the max response was 3.55%. Turning to `O=[N+]([O-])c1cncn1CCN1CCOCC1`, the max response is 2.27%.

In the case of `CC(=O)O[C@@H]1CC2C3CCc4cc(OC(=O)c5ccccc5)ccc4C3CCC2(C)[C@H]1OC(C)=O` (some centres undefined), the max response was 3.57%. Same read-out and setting: to `CCN(CC)C(=O)C1CN2CCc3cc(OC)c(OC)cc3C2CC1OC(C)=O` (centres undefined) belongs -5.34%; to `CC(=O)N[C@@H](CO)C(=O)N[C@@H](CC(=O)O)C(=O)N[C@@H](CCCCN)C(=O)N1CCC[C@H]1C(=O)O` (Ac-SDKP-OH), -0.894%. As for `CN(C)CCN(Cc1ccsc1)c1ccccn1`, the result was inactive.

In the case of `CCCCCCOC(=O)NC(=N)c1ccc(NCc2nc3cc(C(=O)N(CCC(=O)OCC)c4ccccn4)ccc3n2C)cc1`, the max response is 1.24%. For the molecule `CC(=O)/C=C/C=C1/C2CCC(C2)C1(C)C` (centres undefined), the max response was -0.501%. On to `CCCCOC(=O)CCCCCCCCC(=O)OCCCC`, for which the molecule was classed as inactive. As to `CC1(C)O[C@@H]2C[C@H]3[C@@H]4CCC5=CC(=O)C=C[C@]5(C)[C@@]4(F)[C@@H](O)C[C@]3(C)[C@]2(C(=O)CO)O1`, the max response was -1.75%. Turning to `Cc1cccc(OCC(O)CNC(C)(C)C)c1C` (centres undefined), the max response was 0.115%. With `CCCCC(O)/C=C(C)/C=C/C=C/C(=O)N1CCCC1=O` (centres undefined), the call was inactive.

As to `CC(=O)N(CC(=O)N(C)C)c1ccccc1`, the max response was 1.94%. On the same count and under the same terms, to `C[C@H]1C[C@@H]2[C@H]([C@@H](O)C[C@@]3(C)[C@H]2CC[C@]3(O)C(=O)CO)[C@@]2(C)C=CC(=O)C=C12` belongs 0.285%. Consider `Cc1[nH]cnc1-c1ccc(Cl)cc1`, for which the result was inactive. Take `O=C(c1ccco1)N1CCNCC1`: the max response is 4.52%. For the molecule `CC1(C)O[C@@H]2C[C@H]3[C@@H]4C[C@H](F)C5=CC(=O)C=C[C@]5(C)[C@@]4(F)[C@@H](O)C[C@]3(C)[C@]2(C(=O)CO)O1`, the max response is -12.6%. Take `CCOC(=O)CN1CCCC1=O`: the molecule was classed as inactive.

With `CCN(CC)CC(=O)Nc1c(C)cccc1C(=O)OC`, the max response was 1.11%. `C=C(C)C(=O)OCC(O)CO` (centres undefined): the max response is 4.75%.

`CC(C)(C)C1CCC(CC2=C(O)c3ccccc3C(=O)C2=O)CC1` (centres undefined): the max response was -2.94%.
